Screen size: about 360,000 compounds; about 11,000 (3.1%) were called active. Roughly 2% stayed inconclusive and do not appear here. The entries come from a sample that favours actives as a whole. Values without a mark were called inactive. No stated cut-off is given here; in the data, active means fluorescence intensity above about 16000; inconclusive means no clear call, values can overlap the other calls; inactive means below that.
Test: compound fluorescence in toxin protease inhibitor counterscreen, primary screen, artefact control for toxin protease inhibitor project, biochemical, multiplex microsphere, HTS (AID 624483)
Conditions: compound autofluorescence counterscreen, microsphere flow cytometry; stronger effect = higher value

SMILES	fluorescence intensity
CC(C)(C)c1ccc(S(=O)(=O)NC(=O)C2(C)CCN2C(=O)CC2CC2)cc1 (stereo not drawn)	4180
Cc1cc(C)c(C)c(S(=O)(=O)Nc2cccnc2)c1C	6330
CCOC(=O)[C@]12CCCC=C1N(Cc1cccc3ccccc13)C(=O)[C@H](CC(=O)NCC13CC4CC(CC(C4)C1)C3)C2	5880
CCOC(=O)c1c(-n2cnnn2)sc(C)c1C	20300 (active)
O=C(NC(=S)Nc1ccccc1N1CCCCC1)c1ccc(F)cc1	6710
CCOC(=O)Cn1c2c(c(-c3ccccc3OC)cc1=O)CCCC2	23500 (active)
COc1ccc(C(c2nnnn2C2CCCCC2)N2CCN(c3ccccc3F)CC2)cc1 (stereo not drawn)	2590
CCCCNC(=O)c1nc(C2CCN(S(=O)(=O)c3ccc(F)c(F)c3)CC2)oc1-c1cccc(C(F)(F)F)c1	5910
O=S(=O)(NC1CCCCC1)c1ccc(F)c2ccccc12	17400 (active)
Cc1cc(NC(=O)CSc2ncc(C(F)(F)F)cc2Cl)no1	3110
O=C(/C(=N\O)n1cncn1)c1ccc(Br)cc1Br	21600 (active)
Cc1ccc(SCc2cc(=O)[nH]c(N3CCCCC3)n2)cc1	4420
Cc1ccc(C)c(S(=O)(=O)N2CCN(c3ncnc4sccc34)CC2)c1	3890
CN(C)/C=C/C(=O)c1cnc2sccn2c1=O	4610
COc1ccc(NC(=O)COC(=O)c2n[nH]c3ccccc23)c(OC)c1	5180
O=C1NC(O)CCN1C1CC(O)C(CO)O1 (stereo not drawn)	6570
Cc1cc(Br)cn2c(Cc3ccccc3C(F)(F)F)c(C3CCCCC3)nc12	4420
Cc1cccc(C)c1N1CCN(S(=O)(=O)N2CCCCC2)CC1	3490
CN1OC[C@@H]2CN(C(=O)c3cccnc3)[C@H](c3ccc(N4CCCCC4)cc3)C[C@@H]21	4430
Cc1sc(NC(=S)NC(=O)c2cccs2)nc1-c1ccc(CC(C)C)cc1	19900 (active)
CC(C)C[C@H]1CNC(=S)N1C[C@H]1CCCN1C[C@H](Cc1ccc(O)cc1)N1C[C@H](Cc2ccc(O)cc2)N(CC2CCCCC2)C1=S	6520
Cc1cccc(OCc2nnc(SCn3nnc4ccccc4c3=O)o2)c1	4060
CSc1ccc(CN2CCC2(C)C(=O)Nc2ccc(C)c(O)c2)cc1 (stereo not drawn)	3540
COc1ccc(NS(=O)(=O)c2cccc(C(=O)NCCc3ccc(S(N)(=O)=O)cc3)c2)cc1	8740

SMILES	fluorescence intensity
Cc1ccccc1NC(=O)CSc1ccc2nnc(-c3ccccn3)n2n1	6840
Cc1ccc2[nH]c(=O)c(CN(CC3COCCO3)C(=O)Nc3ccccc3C)cc2c1 (stereo not drawn)	3250
COCCn1c(=S)[nH]c2cc(C(=O)NCCc3ccc(OC)c(OC)c3)ccc2c1=O	22200 (active)
O=S1(=O)CC(NCc2ccccc2)C(Nc2ccc(Cl)cc2)C1 (stereo not drawn)	3670
N#Cc1ccccc1NC(=O)c1ccc2c(c1)OCO2	3490
Cc1ccc(C(=O)NC2CCN(C(=O)N3CCOCC3)CC2)cc1	9950
CC(=O)Nc1cc(-c2ccccc2F)cn2c(-c3cccc(C(F)(F)F)c3)cnc12	3600
COc1ccc(S(=O)(=O)NCCCCOc2ccc(Cl)cc2)cc1	3450
OCc1nc(CO)n(Cc2ccccc2)n1	20000 (active)
CC(C)c1cc(C(N)=O)c(NC(=O)c2cccc(COc3ccc(Br)cc3)c2)s1	22100 (active)
O=CN1CCN(C(=O)c2ccc3c(c2)OCO3)CC1	6220
N#Cc1ccc(C(=O)Nc2nc(-c3cccs3)c(C(=O)C(F)(F)F)s2)cc1	4970
O=C(COC(=O)c1n[nH]c2ccccc12)Nc1ccccc1Br	3780
N=c1c2c3c(sc2ncn1CCCN1CCOCC1)CCCCC3	6250
COC(=O)C1C(=O)CC(C)(O)C(C(=O)OC)C1c1ccc2c(c1)OCO2 (stereo not drawn)	8340
Cc1cccc(-n2ncc(C#N)c2-n2cccc2)c1	19100 (active)
COc1cccc(NC(=O)CCNS(=O)(=O)c2ccc3c(c2)oc(=O)n3C)c1	4240
Fc1ccc(N2CCN(Cc3ccc4c(c3)OCO4)CC2)cc1	22800 (active)
O=C(COC(=O)CCc1ccc(S(=O)(=O)N2CCOCC2)cc1)Nc1cccc(Cl)c1	4250
COc1cc(CO)c(C2(CO)CCCC2)cc1OC	2910
CCCCCc1c(-c2ccc(OC)c(OC)c2)ncn1CCc1ccccc1OC	6300
Cc1ccc(-c2nc3ccc(Br)cn3c2Cc2ccccc2C(F)(F)F)cc1	5850
CC(C)c1ccc(NC(=O)COC(=O)c2ccc(CN3CCCC3=O)cc2)cc1	3760
CCCCC(CC)C(=O)Nc1ccc(Cl)cn1 (stereo not drawn)	21400 (active)

SMILES	fluorescence intensity
c1ccc(C[C@H]2CNCCN2CCC23CC4CC(CC(C4)C2)C3)cc1	3210
CCNC(=S)N1CCN(C(=O)c2ccco2)CC1	21900 (active)
COc1cccc(CSc2nc3nc(C)cc(C)n3n2)c1	3360
COC(=O)c1ccc(NC(=O)c2ccccc2NS(=O)(=O)c2ccccc2)cc1	20200 (active)
Cc1cc(C)n(-c2nc(C(F)(F)F)nc3ccccc23)n1	3100
CN(C)c1ccc(N/C=C/C(=O)C(F)(F)F)cc1	3470
CN(c1cccc(NC(=O)Nc2ccc(Cl)cc2)c1)S(C)(=O)=O	16900 (active)
O=C(C1CC(=O)N(C2CCCC2)C1)N1CCC2(CC1)OCCO2 (stereo not drawn)	21300 (active)
Cc1cc(/C=C2/NC(=O)NC2=O)c(C)n1-c1cccnc1	8090
CCCCn1c(SCC(=O)N2CCOCC2)nc2c1c(=O)n(C)c(=O)n2C	5590
CCOc1ccc(-n2c(SCC(N)=O)nnc2-c2ccco2)cc1	3680
CCOC(=O)CSc1nnc(CNC(=O)c2cccs2)n1-c1ccccc1	24300 (active)
O=C(Cc1coc2ccc3ccccc3c12)NCc1cccs1	1980
O=C(NC(=S)Nc1ccc(NC(=O)c2cccs2)cc1)c1ccc([N+](=O)[O-])cc1	8970
Cc1noc(C)c1COC(=O)Cn1c(C)nc2ccccc21	3460
Cn1c(C(=O)NCCCN2CCCCC2)cc2sccc21	8510
CCCCNc1nc2c(c(=O)n(C)c(=O)n2C)n1Cc1cccc(OC)c1	4560
O=C1Cc2ccccc2Sc2ccc(Cl)cc21	6230
CN(C(=O)c1c(Cl)cnn1C)C12CC3CC(CC(C3)C1)C2	2490
Cc1cccc(N(CC(=O)N2CCOCC2)S(C)(=O)=O)c1	8740
CCc1nc2c(OCCC3CCCCC3)cccn2c1N(C)C(=O)c1ccco1	3130
Cc1ccc(S(=O)(=O)N2CCN(c3ccccc3)CC2)cc1C	4010
Cc1cc2oc(=O)cc(CN(C)Cc3ccccc3)c2cc1Cl	6000
CC(C)(C)C(=O)NC(NC(=S)Nc1ccc(S(N)(=O)=O)cc1)C(Cl)(Cl)Cl (stereo not drawn)	1960

SMILES	fluorescence intensity
COc1ccc(CCC(C)N2CCc3ccccc3C2)cc1 (stereo not drawn)	3950
O=C(c1cccc(S(=O)(=O)N2CCOCC2)c1)N1CCOCC1	25300 (active)
Cc1nccn1-c1ccc(NC(=O)[C@H]2O[C@@H](n3ccc(=O)[nH]c3=O)[C@H](O)[C@@H]2O)cc1	5140
Nc1[nH]c(C(=O)c2ccccc2)c(-c2ccncc2)c1C(=O)NCc1cccc2ccccc12	5030
CC(C)(C)NC(=O)NC(=O)COC(=O)Cc1c(F)cccc1Cl	4470
Cc1ccc2sc(N(CCN(C)C)C(=O)/C=C/c3cccs3)nc2c1C	4390
OC1CCCN(c2ncnc3c2nnn3Cc2c(F)cccc2Cl)C1 (stereo not drawn)	4220
Cn1cc(CCC(=O)NC2CC2)c2ccccc21	3960
O=S1(=O)CC(N2CCN(Cc3ccccc3F)CC2)CN1Cc1cn(Cc2cccc(C(F)(F)F)c2)nn1 (stereo not drawn)	4150
O=C(O)CCC(=O)N(Cc1ccco1)c1nc(-c2ccccc2)cs1	22500 (active)
COc1ccc(NC(=O)CCS(=O)(=O)c2cc3c(cc2Cl)NC(=O)CO3)cc1OC	4470
Cc1cc2nc(-c3ccco3)c(Cc3cccc(F)c3)n2c(C)c1Br	5860
CNc1nc2c(C)cccn2c(=O)c1C=Nc1ccc(OC)cc1	4140
COc1cccc(NC(=O)CN(C)C(=O)Cc2ccc(Cl)cc2Cl)c1	3890
CCn1c(=N)c(S(=O)(=O)c2ccc(F)cc2)cc2c(=O)n3ccccc3nc21	2990
CC(C)C[C@H]1CNC(=O)C(=O)N1C[C@@H]1CCCN1C[C@H](Cc1ccccc1)N1C[C@H](CC(C)C)N(CC2CCCCCC2)C(=O)C1=O	5660
CCN1CCN(CCCCOc2ccccc2F)CC1	9580
CCCC(NS(=O)(=O)c1ccc(OC)cc1)C(=O)O (stereo not drawn)	20900 (active)
Cc1c(Br)cc(C(=O)N2CCCCCC2)c(C)c1C	4200
CCOC(=O)c1cc2cc(C)ccc2[nH]1	4370
Cc1cccc2cc(CN(C(=O)c3cccs3)c3ccccc3)c(=O)[nH]c12	2690

From PubChem BioAssay AID624483 (NMMLSC, 2012)
